Drawing on PubChem BioAssay (EPA / NIEHS), this text covers outcome and AC50 for 1 compound.

A word on the AC50: it is the concentration giving half of the maximal activity seen.

Inconclusive results are not listed. The source made the active and inactive calls. How the source made its calls, unless noted: active means hit-call score of the fitted dose curve at least 0.9, where 1 is the maximum; inactive means score below 0.9.

Assay [1] can be described thus: CCTE_Shafer_MEA_acute_spike_number: CCTE's Neural Acute Assay for Total Number of Spikes, Shafer Lab (AID 2284008). The gist of the method: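 Read-out is the total spike count over 40 min, expressed as percent change from each well's own pre-treatment baseline and fitted in the loss direction against DMSO. Rat cortical neurons were exposed at 0.03-40 uM on DIV 13 or 15.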

Assay [2] in a line: CCTE_Shafer_MEA_acute_firing_rate_mean: CCTE's Neural Acute Assay for Mean Firing Rate, Shafer Lab (AID 2284009).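 Further: analyzed for loss of signal so actives lower firing rate relative to DMSO.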 The gist of the method:
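Percent change in well-mean firing rate was derived from extracellular spikes detected at 8x rms noise (300-5000 Hz band-pass) before and after a 40-min compound exposure. Cultures were primary rat cortical neurons, tested at 0.03-40 uM.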

Assay [3] in a line: CCTE_Shafer_MEA_acute_burst_number: CCTE's Neural Acute Assay for Single-Electrode Bursts, Shafer Lab (AID 2284013). The gist of the method:
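Spontaneous network activity of primary rat cortical neurons was recorded extracellularly on microelectrode arrays at 37 C, with 40-min periods before and during exposure to 0.03-40 uM compound on DIV 13 or 15.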

Assay [4] can be described thus: CCTE_Shafer_MEA_acute_burst_duration_mean: CCTE's Neural Acute Assay for Mean Burst Duration, Shafer Lab (AID 2284014).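 Further: hits are decreases in mean burst duration relative to DMSO controls.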 The gist of the method:
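Read-out is the per-well percent change in mean burst duration (first to last spike within a single-electrode burst) between 40-min recordings before and after compound. Cultures were primary rat cortical neurons on MEAs, dosed at 0.03-40 uM on DIV 13 or 15.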

A short description of assay [5]: CCTE_Shafer_MEA_acute_per_burst_spike_number_mean: CCTE's Neural Acute Assay for Average Number of Spikes Per Burst, Shafer Lab (AID 2284015).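 Further: hits are decreases in mean spikes per burst versus baseline.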 The gist of the method: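 We recorded spontaneous network firing of rat cortical neurons for 40 min before and 40 min during exposure to compound at 0.03-40 uM, at 37 C. Spikes were detected adaptively at 8x rms noise, and the change in average spikes per burst was fitted against DMSO.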

Assay [6] can be described thus: CCTE_Shafer_MEA_acute_interburst_interval_mean: CCTE's Neural Acute Assay for Mean Interburst Interval, Shafer Lab (AID 2284016).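 Further: percent change of mean interburst interval versus each well's own pre-dose baseline; curves fitted for decrease in interburst interval relative to DMSO.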 The gist of the method: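 MEA recording of spontaneous network bursting in primary rat cortical cultures; mean interburst interval was compared before and after a 40-min compound exposure (0.03-40 uM) and expressed as percent change, relative to DMSO.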

Assay [7] is described as follows: CCTE_Shafer_MEA_acute_burst_percentage_mean: CCTE's Neural Acute Assay for Percentage of Spikes in a Burst, Shafer Lab (AID 2284017). The gist of the method: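 Compounds were tested at 0.03-40 uM on primary rat cortical neuron networks grown over microelectrodes, with at least three wells per compound. Spontaneous firing was recorded for 40 min before and 40 min after dosing, and the change in burst percentage was computed per well.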

The nature of assay [8]: CCTE_Shafer_MEA_acute_burst_percentage_std: CCTE's Neural Acute Assay for Standard Deviation of Burst Percentage, Shafer Lab (AID 2284018).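 Further: fitted in the negative direction so actives lower burst percentage SD.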 The gist of the method:
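Value is percent change from baseline in the across-electrode SD of spikes-in-bursts percentage, wells with >/= 10 active electrodes. Acute 40-min exposure to 0.03-40 uM on DIV 13 or 15 rat cortical cultures, recorded at 37 C after 40-min baseline.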

Assay [9] is described as follows: CCTE_Shafer_MEA_acute_per_network_burst_spike_number_mean: CCTE's Neural Acute Assay for Average Number of Spikes in a Network Burst, Shafer Lab (AID 2284019). The gist of the method:
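Read-out is mean spike count per network burst, taken as percent change between a 40-min pre-exposure and a 40-min post-exposure recording per well. Rat primary cortical neurons on MEAs at 37 C, DIV 13 or 15; compounds at 0.03-40 uM.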

The nature of assay [10]: CCTE_Shafer_MEA_acute_per_network_burst_spike_number_std: CCTE's Neural Acute Assay for Standard Deviation of Number of Spikes in a Network Burst, Shafer Lab (AID 2284020).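 Further: fitted for decrease in spike-number SD versus DMSO so actives lower it.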 The gist of the method:
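Spontaneous network activity of primary rat cortical neurons is recorded extracellularly before and after a 40-min compound exposure (0.03-40 uM) at 37 C. The endpoint is the well's percent change in burst spike-number SD.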

Assay [11] can be described thus: CCTE_Shafer_MEA_acute_per_network_burst_electrodes_number_mean: CCTE's Neural Acute Assay for Mean Number of Electrodes in a Network Burst, Shafer Lab (AID 2284021).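 Further: curves fitted for decreases only so hits reduce electrodes per burst.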 The gist of the method: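 Primary rat cortical networks, mwMEA, 37 C. 20 min stabilization, 40 min baseline, compound 0.03-40 uM, 40 min re-record. Wells need >=10 active electrodes; percent change per well, negative fitting direction.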

Assay [12] in a line: CCTE_Shafer_MEA_acute_cross_correlation_area: CCTE's Neural Acute Assay for Area of Cross Correlation, Shafer Lab (AID 2284024).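 Further: area under pooled inter-electrode spike cross-correlation near zero lag as percent change from own baseline; curves fitted for loss of cross-correlation area so actives lower synchrony.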 The gist of the method:
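Plates equilibrated 20 min at 37 C, then 40 min baseline was recorded, compound was added (0.03-40 uM), and a further 40 min was recorded. Wells needed ≥10 active electrodes (≥5 spikes/min) on exposure day.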

Assay [13] in a line: CCTE_Shafer_MEA_acute_synchrony_index: CCTE's Neural Acute Assay for Synchrony, Shafer Lab (AID 2284027).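 Further: network synchrony index of spontaneous spiking in primary rat cortical neurons on MEAs; fitted for loss of signal so actives lower synchrony relative to DMSO.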 The gist of the method:
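Primary rat cortical neurons on 48-well MEAs, dosed at 0.03–40 uM on DIV 13 or 15. Spikes are recorded for 40 min at 37C before and after exposure, and synchrony index (0–1) is expressed as percent change from baseline per well.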

A short description of assay [14]: CCTE_Shafer_MEA_dev_firing_rate_mean: CCTE's Neural Network Formation Assay for Mean Firing Rate, Shafer Lab (AID 2284031). The gist of the method: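 Primary rat cortical neurons on 48-well MEA plates, exposed from plating day 0 with dosing renewed on DIV 5 and 9. Mean well firing rate over active electrodes, recorded days 5, 7, 9, 12, summarised as trapezoidal AUC.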

A short description of assay [15]: CCTE_Shafer_MEA_dev_per_burst_spike_percent: CCTE's Neural Network Formation Assay for Percent of Spikes in a Burst, Shafer Lab (AID 2284032). The gist of the method:
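Rat primary cortical neurons on 16-electrode MEA wells, dosed from plating day 0 for 12 days with renewal on DIV 5 and 9; spikes-in-bursts percentage averaged over bursting electrodes, collapsed as AUC across days 5, 7, 9, 12; loss direction versus DMSO.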

The nature of assay [16]: CCTE_Shafer_MEA_dev_active_electrodes_number: CCTE's Neural Network Formation Assay for Number of Active Electrodes, Shafer Lab (AID 2284040; active means hit-call score of the fitted dose curve at least 0.9, where 1 is the maximum). The gist of the method:
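Primary rat cortical neurons on 16-electrode MEA wells, exposed from day 0 through day 12 with compound renewed at DIV 5 and 9 feeds. Active electrodes (mean firing ≥5 spikes/min) counted at DIV 5, 7, 9, 12; trapezoidal AUC across days, loss-of-signal versus DMSO.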

Assay [17] can be described thus: CCTE_Shafer_MEA_dev_burst_rate: CCTE's Neural Network Formation Assay for Burst Rate, Shafer Lab (AID 2284042). The gist of the method: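 Developmental network assay measuring how 12-day exposure of rat cortical neuron cultures alters bursting on extracellular MEA recordings. Values are AUC of well-mean burst rate across four recording days, relative to DMSO vehicle.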

Assay [18] can be described thus: CCTE_Shafer_MEA_dev_burst_duration_mean: CCTE's Neural Network Formation Assay for Mean Burst Duration, Shafer Lab (AID 2284045). The gist of the method: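 Read-out: average first-to-last-spike interval within single-electrode bursts, averaged over bursting electrodes per well, then summarised as area under the curve across days 5, 7, 9 and 12. Developing rat cortical networks were exposed from day 0.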

Assay [19] in a line: CCTE_Shafer_MEA_dev_interburst_interval_mean: CCTE's Neural Network Formation Assay for Mean Interburst Interval, Shafer Lab (AID 2284046).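 Further: well-mean interburst interval of bursting electrodes as AUC over four recording days; curve fitted for decrease in interburst interval relative to DMSO.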 The gist of the method:
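Network formation assay in primary rat cortical cultures, exposed from DIV 0 to 12. Mean interburst interval per well, integrated as AUC over four recordings.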

A short description of assay [20]: CCTE_Shafer_MEA_dev_inter_network_spike_interval_mean: CCTE's Neural Network Formation Assay for Mean Inter-network Spike Interval, Shafer Lab (AID 2284047). The gist of the method:
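Compound was given at plating to primary rat cortical neurons and renewed with full medium changes on DIV 5 and 9. Extracellular activity was recorded on days 5, 7, 9, 12; AUC values were fitted for loss relative to DMSO control.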

Assay [21] is described as follows: CCTE_Shafer_MEA_dev_network_spike_number: CCTE's Neural Network Formation Assay for Number of Network Spikes, Shafer Lab (AID 2284048).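 Further: synchronized bursts across electrodes counted on days 5 7 9 12 and integrated as AUC.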 The gist of the method:
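Developing networks of primary rat cortical neurons are treated over 12 days starting at plating, with media and compound fully replaced on DIV 5 and 9. Network spike counts from four recording days are integrated as trapezoidal AUC.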

Assay [22] in a line: CCTE_Shafer_MEA_dev_network_spike_peak: CCTE's Neural Network Formation Assay for Mean Number of Electrodes in Network Spike, Shafer Lab (AID 2284049). The gist of the method: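 Rat cortical primary culture, 1.5 x 10^5 cells/well, 48-well MEA (16 electrodes/well). Dosing day 0 through DIV 12, full media/compound exchange DIV 5, 9. AxIS adaptive spike detection; AUC over days 5/7/9/12; loss-of-signal vs DMSO.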

Consider `C#CCN(C)[C@H](C)Cc1ccccc1`, for which the compound was classed as inactive in [1], in assay [2], in assay [3], in [5], in assay [7] and in [8]. The outcome in assay [9], in assay [10], in [11], in assay [12], in assay [13] and in assay [14] was inactive. Moreover, the compound was called inactive in [15], in assay [16], in assay [17], in [18], in assay [19] and in [20]. In addition, the compound was called inactive in assay [21] and in assay [22]. The AC50 in [4] is 8.86 µM (active); in [6] it was 15 µM (active).
